# Among all 220,000 compounds or so, about 2,000 (0.91%) were called active. About 2% were inconclusive and are not listed. No stated cut-off is given here; in the data, inconclusive means inhibition above about 80% without an active follow-up result; inactive means below that; test concentration not stated here. Not all results are given here. Results with a measured potency or affinity are listed apart.
# Assay: M. tuberculosis H37Rv growth inhibitors, H37Rv strain (AID 1626);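 further: bacteria incubated seven days before Alamar blue readout; 0% = bacteria only wells and 100% = bacteria with antibiotic wells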
# Conditions: stronger effect = higher value, concentration not given here
row,SMILES,inhibition
1,CC(O)Cc1cn([C@@H](CCCCNC(=O)OC(C)(C)C)C(=O)N2CCN(C(=O)OC(C)(C)C)CC2)nn1 (stereo partly specified),-10.7% (inactive)
2,CO/C=C/C#CC1(O)CCN(C)CC1,-1.81% (inactive)
3,O=C(NCC1CCCO1)c1cc(C(=O)c2ccc(Cl)cc2Cl)c[nH]1 (stereo unspecified),2.36% (inactive)
4,COCCCNC(=S)Nc1ccc(C)cc1,-3.56% (inactive)
5,CCCCCc1cc(=O)oc2c(C(CCN3CCN(c4ccccc4)CC3)c3ccc(N(C)C)cc3)c(OC)cc(OC)c12 (stereo unspecified),12.8% (inactive)
6,COc1cc(OC)c2ccc(=O)oc2c1C(CCN1CCCC(C)C1)c1ccc(N(C)C)cc1 (stereo unspecified),-10.1% (inactive)
7,COc1ccc(C(CCN2CCCC(C)C2)c2c(OC)cc(OC)c3c(C)cc(=O)oc23)cc1 (stereo unspecified),1.05% (inactive)
8,COc1cc(OC)c2c(C)cc(=O)oc2c1C(CCN1CCOCC1)c1ccc(N(C)C)cc1 (stereo unspecified),-12.1% (inactive)
9,COc1ccc(C(CCN2CCCC(C)C2)c2c(OC)cc(OC)c3c2OC(=O)CC3c2cc(OC)c(OC)c(OC)c2)cc1 (stereo unspecified),-7.36% (inactive)
10,COc1ccc(C(CCN2CCOCC2)c2c(OC)cc(OC)c3c(C)cc(=O)oc23)cc1 (stereo unspecified),-3.23% (inactive)
11,COc1cc(OC)c2ccc(=O)oc2c1C(CCN1CCCC1)c1ccc(N(C)C)cc1 (stereo unspecified),-8.24% (inactive)
12,CCCCCc1cc(=O)oc2c(C(CCN3CCN(c4ccccc4)CC3)c3ccc4c(c3)OCO4)c(OC)cc(OC)c12 (stereo unspecified),22.5% (inactive)
13,N/C(=N/OC(=O)c1ccccc1F)c1nonc1N,1.17% (inactive)
14,S=C(NCC1CCCO1)N1CCN(Cc2ccccc2Cl)CC1 (stereo unspecified),-6.51% (inactive)
15,CCOC(=O)c1cnn(CCOC(=O)c2ccccc2F)c1NC(=O)c1ccccc1F,-4.26% (inactive)
16,Clc1ccc(-c2c(C3=NCCCN3)nnn2-c2ccc(Cl)cc2)cc1,2.74% (inactive)
17,Cc1cc(=O)[nH]c(SCc2nc3ccccc3n2Cc2ccccc2)n1,-7.65% (inactive)
18,Cc1ccc(C(=O)Cn2nnc(-c3cccs3)n2)cc1,-5.53% (inactive)
19,CCN1CCN(Cc2ccc(NC(=O)c3ccc(C)c(NC(=O)c4cccc5[nH]ccc45)c3)cc2C(F)(F)F)CC1,-5.49% (inactive)
20,CCN1CCN(Cc2ccc(NC(=O)c3ccc(C)c(NC(=O)c4ccno4)c3)cc2C(F)(F)F)CC1,1.48% (inactive)
21,CCN1CCN(Cc2ccc(NC(=O)c3ccc(C)c(NC(=O)N4CCNC4=O)c3)cc2C(F)(F)F)CC1,-4.19% (inactive)
22,CCN1CCN(Cc2ccc(NC(=O)c3ccc(C)c(NC(=O)c4nccn4C)c3)cc2C(F)(F)F)CC1,2% (inactive)
23,Cc1ccc(S(=O)(=O)N2CCOCC2)cc1NC(=O)CN1CCC(Cc2ccccc2)CC1,9.42% (inactive)

row,SMILES,inhibition
1,CCOC(=O)c1c(C)[nH]c(C)c1C(=O)COC(=O)c1cc2ccccc2cc1O,-1.14% (inactive)
2,Cc1cc(C(=O)OCC(=O)N2CC(C)CC(C)C2)c(C)o1 (stereo unspecified),-6.8% (inactive)
3,CC(=O)OCC(=O)c1c[nH]c2ccccc12,-1.25% (inactive)
4,CC(C)(C)C(=O)COC(=O)c1ccccc1O,10.3% (inactive)
5,CC1CCN(C(=O)COC(=O)c2cc(Cl)cc(Cl)c2N)CC1,-13.4% (inactive)
6,COc1cccc(C(=O)OCC(=O)c2c[nH]c3ccccc23)c1O,7.28% (inactive)
7,COc1cc2ccccc2cc1C(=O)OCC(=O)N1CCOCC1,-12.6% (inactive)
8,CC1CC(C)CN(C(=O)COC(=O)c2ccc[nH]c2=O)C1 (stereo unspecified),-10% (inactive)
9,COc1ccccc1C/C(N)=N/OC(=O)c1ccc(C)c([N+](=O)[O-])c1,3.93% (inactive)
10,Cc1nnc(SCC(=O)N2CCN(S(=O)(=O)c3ccc(Cl)cc3)CC2)[nH]c1=O,-6.4% (inactive)
11,COc1ccc(C(=O)CSc2nnc(NC(=O)C3CC(=O)N(c4ccccc4C)C3)s2)cc1 (stereo unspecified),2.7% (inactive)
12,O=C(Nc1c(-c2cccs2)nc2ccccn12)c1ccc2ccccc2c1,0.95% (inactive)
13,CCC(CC)C(=O)Nc1cccc(-c2nc3ccccc3o2)c1,0.04% (inactive)
14,CCN(CC)C(=O)CC(c1ccccc1)c1ccco1 (stereo unspecified),-14.2% (inactive)
15,Cc1cc(C)nc(N(C#N)CCOc2ccc(Cl)cc2)n1,-4.66% (inactive)
16,Cn1c(=O)c2c(nc(SCCN3CCCCC3)n2Cc2ccccc2)n(C)c1=O,-2.51% (inactive)
17,CC(C)C(NC(=O)c1ccccc1F)C(=O)Nc1ccc2c(c1)OCO2 (stereo unspecified),1.73% (inactive)
18,CN(C)C(=O)/C(=C\c1cccc(Oc2ccccc2)c1)NC(=O)c1ccccc1,4.22% (inactive)
19,C/C(=N\NC(=O)c1cc(-c2cccnc2)nc2ccccc12)c1ccccc1O,2.39% (inactive)
20,Cc1cc(C(=O)OCC(=O)N2CCCC2)c2ccccc2n1,-17.2% (inactive)
21,CCC1CCCCN1C(=O)COC(=O)c1n[nH]c2ccccc12 (stereo unspecified),-3.06% (inactive)
22,O=C(COc1ccc(Cl)cc1)OCC(=O)N1CCCCCC1,7.95% (inactive)
23,O=C(OCC(=O)N1CCCCC1)c1ccccc1SCC(=O)N1CCCCC1,9.57% (inactive)

row,SMILES,inhibition
1,O=C(OCC(=O)N1CCCC1)c1cc(Br)ccc1Cl,7.39% (inactive)
2,O=C(COc1ccc(Cl)cc1)OCC(=O)N1CCCC1,0.56% (inactive)
3,O=C(COC(=O)c1cc(Br)ccc1Cl)NC1CC1,26.2% (inactive)
4,CCC1CCCCN1C(=O)CCCOc1ccccc1 (stereo unspecified),-1.7% (inactive)
5,O=C(CNS(=O)(=O)c1ccccc1)Nc1ccc2c(c1)OCO2,0.17% (inactive)
6,O=C(Nc1ccccc1C(=O)N1CCNCC1)c1ccco1,-1.36% (inactive)
7,CC1CCc2nn(CC(=O)Nc3c(F)cc(F)cc3Br)cc2C1 (stereo unspecified),0.73% (inactive)
8,Cc1cc(C(=O)N2CCCC(C(=O)c3cccc(C(F)(F)F)c3)C2)nc(C)n1 (stereo unspecified),-11% (inactive)
9,COc1ccc(Cl)cc1-c1csc(N)n1,-2.91% (inactive)
10,O=C(CSc1nc2ccc([N+](=O)[O-])cc2[nH]1)c1ccc2ccccc2c1,13.4% (inactive)
11,Cc1ccc(NS(=O)(=O)c2cc(C(=O)NCc3ccccn3)ccc2Cl)cc1C,4.55% (inactive)
12,CC(=O)Nc1cccc(NC(=O)c2cc(C)on2)c1,-10.6% (inactive)
13,CC(=O)c1ccc(NC(=O)Cn2nc(C)c([N+](=O)[O-])c2C)cc1,2.02% (inactive)
14,CN(C)CCN1CC(C(=O)O)CC1=O (stereo unspecified),-2.28% (inactive)
15,CN1CCN(S(=O)(=O)c2ccc(-c3noc(C4CCN(S(C)(=O)=O)CC4)n3)cc2)CC1,-1.89% (inactive)
16,O=C(O)c1ccc(N/N=C/c2ccc(OC(=O)c3ccccc3Cl)cc2)cc1,4.34% (inactive)
17,O=C(Oc1ccc(/C=N/O)cc1)c1ccccc1,30.8% (inactive)
18,Cn1c(O)c(N=Nc2nc(-c3ccccc3)cs2)c2ccccc21,68% (inactive)
19,CCc1ccc2[nH]c(O)c(N=NC3=NC(=O)CS3)c2c1,1.19% (inactive)
20,COc1ccc(CCNC2CCCCC2)cc1OC,5.74% (inactive)
21,O=C(Nc1ccccn1)c1ccc(Br)c(S(=O)(=O)N2CCCCC2)c1,4.83% (inactive)
22,CCCN(N=Nc1cccc([N+](=O)[O-])c1)c1cccc([N+](=O)[O-])c1,1.3% (inactive)
23,O=c1cc(-c2ccc(O)cc2)oc2cc(O)cc(O)c12,-7.5% (inactive)

row,SMILES,inhibition
1,O=c1cc(-c2ccccc2)oc2cc(O)cc(O)c12,17.6% (inactive)
2,Cc1cc(OCC(=O)NC(C)C)ccc1Cl,8.21% (inactive)
3,Cc1noc(-c2ccc(C(F)(F)F)cc2)c1NC(=O)Nc1ccc(Cl)cc1,13.4% (inactive)
4,O=C(O)c1cccc(Cn2c(Cl)c(/C=N/NC(=O)c3ccc(O)cc3)sc2=O)c1,-11.5% (inactive)
5,O=c1[nH]c(SCc2ccc([N+](=O)[O-])cc2)nc2[nH]ncc12,-6.17% (inactive)
6,CC[C@H]1CC2CN3CCc4c([nH]c5ccccc45)C(C(=O)OC)(C2)C13 (stereo partly specified),0.73% (inactive)
7,CC[C@H]1CC2CN3CCc4c([nH]c5cc(OC)ccc45)[C@](C(=O)OC)(C2)[C@H]13,-5.98% (inactive)
8,COC(=O)C1=C(c2cc3ccccc3o2)C[C@@H]2CC[C@H]1N2C(=O)NC(C)C,19.5% (inactive)
9,Cn1c(NCc2ccco2)nc2c1c(=O)n(Cc1ccc(Cl)cc1)c(=O)n2C,7.2% (inactive)
10,Cn1c(NCc2ccco2)nc2c1c(=O)n(Cc1ccc(Cl)c(Cl)c1)c(=O)n2C,6.79% (inactive)
11,Cn1c(NCc2ccccc2)nc2c1c(=O)n(Cc1ccccc1)c(=O)n2C,-5.24% (inactive)
12,COc1ccc(CNc2nc3c(c(=O)n(Cc4ccc(Br)cc4)c(=O)n3C)n2C)cc1,34.1% (inactive)
13,CC(C)c1nnc(N2C(=O)c3oc4ccccc4c(=O)c3C2c2ccco2)s1 (stereo unspecified),-6.42% (inactive)
14,CC(=O)c1ccc(NC(=O)CSc2nnc(Cn3cnc4ccccc43)o2)cc1,-0.74% (inactive)
15,CCc1cc2cc3c(cc2nc1SCC(=O)Nc1nnc(C)s1)OCCO3,-4.07% (inactive)
16,COc1ccc(C(CCNCc2ccccc2)c2ccc(F)cc2)cc1 (stereo unspecified),-2.55% (inactive)
17,COc1ccc(CNCCC(c2ccc(OC(C)C)cc2)C(C)C)cc1OC (stereo unspecified),45.4% (inactive)
18,COc1ccc(CNCCC(c2ccc(F)cc2)c2ccc(OC)cc2)cc1 (stereo unspecified),41.6% (inactive)
19,COc1ccc(C(CCNCc2ccc(OC)c(OC)c2)c2ccc(F)cc2)cc1 (stereo unspecified),2.06% (inactive)
20,COc1ccccc1Nc1nc(N)nc(CSC(=S)N2CCCCC2)n1,5.54% (inactive)
21,CCCc1nnc(SCC(=O)N2CCCCC2C)n1CC (stereo unspecified),-2.59% (inactive)
22,CCOc1ccc(-c2ccc(SCC(=O)NCC3CCCO3)nn2)cc1 (stereo unspecified),3.18% (inactive)

# Source: PubChem BioAssay AID1626 (SRMLSC, 2009)
